High-throughput results deposited in PubChem by Broad Institute.
This is one part of a sample in which hits are shown more often than they occur.
Tgondii IFNg – T. gondii growth inhibition with IFN-gamma, primary screen, cell-based; Toxoplasma gondii growth in IFN-gamma-treated host cells; hits give low values; activity change, negative = inhibition, % (no concentration beside the values); 3.8% of 69,000 active; in the data active means activity change below about -70%, passing the limit was not always enough;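 further: host cells are HeLa cells infected with Toxoplasma gondii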
* hit, by the source's call.

CC(=O)Nc1cccc(-c2cc(C(F)(F)F)cc3[nH]cnc23)c1 was read as Tgondii IFNg -77.3*.
`c1ccc2c(NC3=NCCCCS3)cccc2c1` gave Tgondii IFNg -14.5.
`CC(CCc1ccco1)NC1CCC2(CCNCC2)CC1` (centres undefined) gave Tgondii IFNg -67.7.
`CCOC(=O)c1cc(C)nc2c1c(=O)n(Cc1nc(-c3ccc(OC(C)C)cc3)oc1C)c(=O)n2C` gave Tgondii IFNg -81.2*.
For CSc1cccc(NC(=O)Cn2c(=O)cc(C(=O)N3CCOCC3)c3ccccc32)c1 the results were Tgondii IFNg 12.3.
CN(C)CCN(Cc1cccnc1)Cc1cncn1Cc1ccccc1 was read as Tgondii IFNg 13.7.
For COc1c[nH]c(CN2CCCC2c2nc3ccc(F)cc3[nH]2)cc1=O (centres undefined) the results were Tgondii IFNg 13.2.
Cc1onc(-c2ccccc2)c1C(=O)Oc1ccccc1N1CCOCC1 was read as Tgondii IFNg -17.8.
Screening CCc1ocnc1C(=O)N1CCn2nc(C(=O)OC)cc2C1 returned Tgondii IFNg -8.5.
`CCCc1c(C(=O)Nc2ccc3ccccc3n2)cnn1-c1ccccc1` gave Tgondii IFNg -37.3.
`CCN(CC)c1ccc2ccc(C(=O)N3CCC(N(C)C)C3)cn12` (centres undefined) gave Tgondii IFNg 97.5.
`c1ccc2c(c1)CCC(N1CCN(Cc3cc4n(n3)CCNC4)CC1)C2` (centres undefined) gave Tgondii IFNg 11.5.
For Cc1ccc(SCCNS(C)(=O)=O)cc1 the results were Tgondii IFNg 3.2.
Cn1cc(C[C@H]2[C@@H](O)CCN2C(=O)c2ccc3[nH]ccc3c2)cn1 was read as Tgondii IFNg -24.9.
For CN1CC[C@@H](c2c(O)cc(O)c3c(=O)cc(-c4ccccc4Cl)oc23)[C@@H]1CO the results were Tgondii IFNg -74.3*.
`CN1CCN(CC2CC2)C2(CCN(C(=O)c3ccc4c(c3)OCO4)CC2)C1=O` gave Tgondii IFNg -24.9.
For O=C(NC1CCCCC1)c1c2c(nc3ccccc13)-c1ccccc1CC2 the results were Tgondii IFNg 20.5.
`CC(C)ON([C@@H](C(=O)NO)C(C)C)S(=O)(=O)c1ccc(-c2ccccc2)cc1` gave Tgondii IFNg -75.2*.
COc1cc(S(=O)(=O)N2CCOCC2)ccc1NC(=O)CC(C)n1cccn1 (centres undefined) was read as Tgondii IFNg -6.8.
Screening O=C(NCc1cn2c(n1)CN(Cc1cccc(F)c1)CC2)C1CCC1 returned Tgondii IFNg -2.3.
COc1cc2ncnc(Nc3cccc(Cl)c3)c2cc1OC was read as Tgondii IFNg -69.6.
Cc1ccc2c(C(O)CN3CCC4(CC3)CC(O)c3ccccc3O4)c[nH]c2c1 (centres undefined) was read as Tgondii IFNg 29.0.
For N#Cc1c(NC(=O)CSc2nc3ccccc3o2)sc2c1CCC2 the results were Tgondii IFNg 130.1.
CCN1C(=O)CCc2cc(C(=O)N3CCCCC3)ccc21 was read as Tgondii IFNg 17.5.
`COCCN1Cc2cccc(C(=O)N3CCC(CCn4ccnc4C)CC3)c2C1=O` gave Tgondii IFNg 13.1.
Cc1cc(C)n(Cc2nc(-c3ccc(NC(=O)Cc4cccc(F)c4)cc3)oc2C)n1 was read as Tgondii IFNg -38.3.
CCc1ccc(CNC(=O)c2nnn(Cc3nc(-c4cccc(C)c4)oc3C)c2C)cc1 was read as Tgondii IFNg -80.2*.
Screening Cc1ccc(CNC(=O)Cn2ncc3c(N4CCN(c5ccccn5)CC4)ncnc32)cc1C returned Tgondii IFNg 134.1.
`CCOC(=O)c1c(NC(=O)CC2c3ccccc3Oc3ccccc32)sc(C)c1C` gave Tgondii IFNg -15.6.
O[C@H]1CN(c2nccc(CCC(F)(F)F)n2)C[C@@H]1N1CCOCC1 was read as Tgondii IFNg 8.7.
For Cc1ccc(-c2nccc(C(F)(F)F)n2)c2cccnc12 the results were Tgondii IFNg -57.0.
COc1ccc(C2(NC(=O)c3cc(C(C)(C)C)[nH]n3)CCCCC2)cc1 was read as Tgondii IFNg -26.7.
For CN1CCCCC1C1CCN(C(=O)Cn2nnc3ccccc32)CC1 (centres undefined) the results were Tgondii IFNg -23.9.
For O=C(Cn1ncc2c(N3CCN(c4ccccn4)CC3)ncnc21)NCc1ccccc1Cl the results were Tgondii IFNg -92.3*.
For CCn1c(-c2cc(NC(=O)c3cncc(Br)c3)n[nH]2)cc2cc(OC)ccc21 the results were Tgondii IFNg 37.4.
Cc1nc(CN2C[C@@H]3CN(C(=O)C4(C#N)CC4)C[C@H]3C2=O)cs1 was read as Tgondii IFNg 4.1.
For COC(=O)c1ccc(C(=O)OC)c(NC(=O)C(C)C)c1 the results were Tgondii IFNg 6.3.
Screening CC1CCN(c2ncnc3c2cnn3CC(=O)NCc2ccc(Br)cc2)CC1 returned Tgondii IFNg -94.2*.
Screening O=C(c1ccc(Cl)cc1)C1CCN(C(=O)NC23CC4CC(CC(C4)C2)C3)CC1 returned Tgondii IFNg -4.3.
O=C(Nc1ccc(N2CCCC2)c2nonc12)c1cccc(CN2CCCC2=O)c1 was read as Tgondii IFNg 8.0.
`CCc1nnc(SCC(=O)Nc2ccc(N3CCN(S(C)(=O)=O)CC3)cc2)o1` gave Tgondii IFNg -11.1.
Cc1ccc(-c2nc(C(=O)N3CCCCC3c3cccnc3)c3n2CCCCC3)cc1 (centres undefined) was read as Tgondii IFNg 104.9.
Screening CC(O)C(=O)N1CCC(c2[nH]ncc2Cc2ccccc2)CC1 (centres undefined) returned Tgondii IFNg 2.6.
For Cc1nc(-c2ccccc2)sc1C(=O)Oc1ccccc1N1CCOCC1 the results were Tgondii IFNg -56.0.
Screening O=C(N(c1ccccc1)c1ccc(F)cc1)C12CC3CC(CC(C3)C1)C2 returned Tgondii IFNg -83.4*.
Screening Cc1ccc(-c2nc(NC(=O)c3cncc(-c4cccs4)c3)sc2C)cc1Cl returned Tgondii IFNg -21.4.
For Cc1cc(C)n(CCCC(=O)NCC2(c3ccccc3F)CCCC2)c(=O)n1 the results were Tgondii IFNg -14.5.
For CN(C)CCN1C(=O)CCC12CCCN(C(=O)c1ccsc1)CC2 (centres undefined) the results were Tgondii IFNg 176.2.
Screening COc1ncccc1-c1cccc(-c2nnc(C)s2)c1 returned Tgondii IFNg -94.4*.
CN1CCCC1(Cc1ccccc1)C(=O)O (centres undefined) was read as Tgondii IFNg -54.9.
For COc1cccc(-c2nc3c(s2)CN(S(=O)(=O)c2cccc(Cl)c2)CC3)c1 the results were Tgondii IFNg -35.6.
`COc1ccc(-c2nc(CN3C(=O)C(O)(c4ccc(C)cc4)c4ccccc43)c(C)o2)cc1` (centres undefined) gave Tgondii IFNg -123.5*.
`C=CCCC(C)(O)C#CCN1CCCC1` (centres undefined) gave Tgondii IFNg 29.8.
